This is an account of results in article PMC5540273 (PLoS ONE, 2017).

Test systems include EPHA2; EPHA3; EPHA4; EPHA5; EPHA6; EPHA7; EPHA8; EPHB1; EPHB2; EPHB3; EPHB4; EPHB6; ERBB2; ERBB3; ERBB4.
Common to all, as to conditions: concentration: 1 μM, replicates: in singlicate; n = 1
The test system of another experiment is T1, ERK1.
T1 construct: gene MAPK3

The subject of the next experiment is T2, ERK2.
T2 construct: gene MAPK1

Another experiment concerns T3, ERK3.
T3 construct: gene MAPK6

For another experiment, the system named is T4, ERK4.
T4 construct: gene MAPK4

Another experiment has as its system T5, ERK5.
T5 construct: gene MAPK7
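Further: KINOMEscan kinase panel screen.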

Consider `COc1cccc(CNC(=O)NC2CCN(c3ccnc(Nc4ccc(F)cc4)n3)C2)c1` (stereo not shown) [GSK1379723], for which the “%Inh” value amounted to 2% with EPHA2; 0% in the experiment on EPHA3; 0% with EPHA4; 0% in the experiment on EPHA5; 0% in the experiment on EPHA6; 1% in the experiment with EPHA7. In addition, the “%Inh” value came to 15% with EPHA8; 0% in the experiment with EPHB1; 0% in the experiment with EPHB2; 5% in the experiment on EPHB3; 2% in the experiment with EPHB4; 15% in the experiment on EPHB6. Besides, the “%Inh” value is on record as 2% in the experiment with ERBB2; 0% with ERBB3; 22% in the experiment with ERBB4; 0% in the experiment on ERK1; 0% in the experiment on ERK2; 10% in the experiment on ERK3. Also, the “%Inh” value with ERK4 and in the experiment on ERK5 was 0% in each case.

On to `Fc1ccc(-c2nn3cccc(F)c3c2-c2ccncc2)cc1` [GW475620], for which the “%Inh” value with EPHA2 stood at 12%; in the experiment with EPHA3 it was 2%; with EPHA4, 15%; in the experiment on EPHA5 it was 13%; in the experiment with EPHA6 it was 38%; in the experiment on EPHA7, 0%. The “%Inh” value is 4% in the experiment on EPHA8; 8% in the experiment on EPHB1; 0% in the experiment on EPHB2; 31% in the experiment on EPHB3; 10% in the experiment on EPHB4; 0% with EPHB6. In addition, the “%Inh” value in the experiment with ERBB2 is listed as 39%; in the experiment with ERBB3 it was 0%; with ERBB4, 30%; in the experiment with ERK1, 21%; in the experiment on ERK2, 10%; in the experiment with ERK3 it was 0%. The “%Inh” value was 4% with ERK4 and 0% in the experiment on ERK5.

For the molecule `CNCc1ccc2nc(NC(=O)c3ccc(C(C)(C)C)cc3)cn2c1`, the “%Inh” value came to 3% with EPHA2; 0% in the experiment on EPHA3; 0% in the experiment on EPHA4; 3% in the experiment with EPHA5; 0% in the experiment on EPHA6; 0% with EPHA7. Besides, the “%Inh” value in the experiment on EPHA8 is 0%; in the experiment on EPHB1 it was 0%; with EPHB2 it was 5%; with EPHB3, 0%; with EPHB4 it was 1%; in the experiment on EPHB6 it was 6%. Moreover, the “%Inh” value with ERBB2 is listed as 17%; in the experiment on ERBB3 it was 31%; with ERBB4, 9%; with ERK1, 1%; in the experiment with ERK2 it was 0%; with ERK3, 0%. Further, the “%Inh” value came to 0% in the experiment with ERK4 and 6% in the experiment on ERK5.

Turning to `CC(=O)c1cccc(NC(=O)NC2CCN(c3ccnc(Nc4ccc(F)cc4)n3)C2)c1` (stereo not shown) [GSK1379710], the “%Inh” value in the experiment on EPHA2 is reported as 0%; in the experiment with EPHA3 it was 19%; in the experiment with EPHA4 it was 6%; with EPHA5, 0%; with EPHA6, 7%; with EPHA7, 6%. In addition, the “%Inh” value amounted to 14% in the experiment on EPHA8; 8% with EPHB1; 11% with EPHB2; 7% in the experiment on EPHB3; 4% in the experiment on EPHB4; 19% in the experiment with EPHB6. Moreover, the “%Inh” value in the experiment on ERBB2 is 15%; with ERBB3, 8%; in the experiment on ERBB4 it was 6%; in the experiment on ERK1, 0%; with ERK2, 0%; in the experiment on ERK3, 0%. The “%Inh” value amounted to 30% in the experiment on ERK4 and 12% with ERK5.

Consider `O=C(Nc1n[nH]c2nc(-c3cccs3)c(Br)cc12)C1CC1` [SB-735297], for which the “%Inh” value in the experiment with EPHA2 was found to be 0%; in the experiment with EPHA3, 0%; in the experiment on EPHA4, 1%; in the experiment on EPHA5 it was 0%; in the experiment with EPHA6, 17%; with EPHA7, 0%. Also, the “%Inh” value in the experiment with EPHA8 was 8%; with EPHB1, 0%; in the experiment on EPHB2, 0%; in the experiment with EPHB3, 0%; in the experiment on EPHB4, 0%; in the experiment with EPHB6, 39%. The “%Inh” value with ERBB2, in the experiment with ERBB3, in the experiment with ERBB4, in the experiment with ERK1, in the experiment with ERK2 and in the experiment on ERK3 was 0% throughout. The “%Inh” value in the experiment on ERK4 and in the experiment on ERK5 was 0% each time.

As to `COC(=O)C(NC(=O)NC1CCN(c2ccnc(Nc3ccc(F)cc3)n2)C1)c1ccccc1` (stereo not shown) [GSK1379712], the “%Inh” value is given as 0% in the experiment on EPHA2; 0% in the experiment with EPHA3; 3% in the experiment on EPHA4; 0% in the experiment with EPHA5; 2% in the experiment on EPHA6; 0% with EPHA7. The “%Inh” value turned out to be 10% with EPHA8; 10% with EPHB1; 11% in the experiment on EPHB2; 1% in the experiment on EPHB3; 6% with EPHB4; 92% in the experiment with EPHB6. The “%Inh” value with ERBB2 turned out to be 20%; in the experiment on ERBB3 it was 0%; with ERBB4 it was 0%; in the experiment on ERK1 it was 2%; in the experiment on ERK2, 0%; with ERK3, 0%. Also, the “%Inh” value with ERK4 turned out to be 24%; with ERK5, 13%.

In the case of `O=C(Nc1n[nH]c2cc(-c3ccsc3)ccc12)C1CC1` [SB-732932], the “%Inh” value in the experiment on EPHA2 is given as 0%; with EPHA3 it was 13%; in the experiment on EPHA4 it was 0%; with EPHA5 it was 3%; in the experiment on EPHA6, 6%; in the experiment with EPHA7, 0%. For the same molecule, the “%Inh” value turned out to be 0% in the experiment with EPHA8; 0% with EPHB1; 0% in the experiment on EPHB2; 7% in the experiment with EPHB3; 9% with EPHB4; 18% with EPHB6. Moreover, the “%Inh” value in the experiment on ERBB2 turned out to be 0%; in the experiment with ERBB3, 5%; in the experiment on ERBB4, 9%; with ERK1 it was 0%; in the experiment on ERK2, 7%; in the experiment on ERK3 it was 0%. In addition, the “%Inh” value is 1% in the experiment on ERK4 and 3% with ERK5.

On to `CSc1ccc(-c2nc3n(c2-c2ccncc2)CCC3)cc1` [SKF-105561], for which the “%Inh” value with EPHA2 is on record as 0%; with EPHA3 it was 5%; in the experiment with EPHA4, 14%; in the experiment with EPHA5, 0%; with EPHA6 it was 0%; in the experiment with EPHA7, 9%. Further, the “%Inh” value with EPHA8 was found to be 0%; in the experiment on EPHB1 it was 0%; with EPHB2, 0%; in the experiment on EPHB3, 8%; in the experiment on EPHB4, 21%; in the experiment on EPHB6, 15%. Moreover, the “%Inh” value with ERBB2 came out at 0%; in the experiment on ERBB3, 0%; in the experiment on ERBB4, 3%; in the experiment on ERK1 it was 0%; with ERK2, 0%; in the experiment with ERK3, 0%. The “%Inh” value with ERK4 and in the experiment with ERK5 was 0% throughout.

With `Cc1c(Cn2c(C)c(C)n3c(=O)cc(N4CCOCC4)nc23)cccc1C(F)(F)F` [GSK2328680], the “%Inh” value with EPHA2 was determined as 17%; with EPHA3 it was 0%; in the experiment on EPHA4 it was 1%; with EPHA5, 0%; with EPHA6, 0%; in the experiment with EPHA7, 4%. Besides, the “%Inh” value came to 7% with EPHA8; 0% in the experiment on EPHB1; 0% in the experiment on EPHB2; 2% in the experiment with EPHB3; 14% in the experiment on EPHB4; 0% with EPHB6. In addition, the “%Inh” value was 0% in the experiment with ERBB2; 16% with ERBB3; 4% in the experiment with ERBB4; 0% in the experiment on ERK1; 0% in the experiment on ERK2; 8% in the experiment on ERK3. The “%Inh” value with ERK4 and with ERK5 was 0% in each case.

Take `CNc1nc(-c2ccc3c(N)n[nH]c3c2)cc(N2C[C@@H](C(=O)Nc3ccccc3)CC[C@H]2C)n1` [GSK2298859]: the “%Inh” value in the experiment with EPHA2 is given as 0%; in the experiment on EPHA3 it was 18%; in the experiment with EPHA4 it was 8%; with EPHA5, 0%; with EPHA6, 0%; in the experiment with EPHA7, 1%. The “%Inh” value is on record as 5% in the experiment with EPHA8; 0% in the experiment on EPHB1; 0% with EPHB2; 9% with EPHB3; 14% in the experiment with EPHB4; 9% in the experiment with EPHB6. Besides, the “%Inh” value with ERBB2 came out at 12%; in the experiment on ERBB3 it was 0%; with ERBB4, 19%; in the experiment with ERK1, 0%; in the experiment with ERK2, 0%; in the experiment on ERK3, 6%. Further, the “%Inh” value in the experiment on ERK4 and in the experiment with ERK5 was 0% in each case.

Take `COc1ccc(CSc2nnc(-c3ccc4c(c3)CCO4)o2)cc1`: the “%Inh” value in the experiment on EPHA2 worked out at 0%; with EPHA3 it was 1%; in the experiment on EPHA4, 18%; in the experiment with EPHA5, 0%; with EPHA6 it was 6%; in the experiment with EPHA7, 0%. Besides, the “%Inh” value is on record as 0% in the experiment on EPHA8; 0% in the experiment with EPHB1; 0% in the experiment with EPHB2; 12% with EPHB3; 13% in the experiment on EPHB4; 0% in the experiment with EPHB6. In addition, the “%Inh” value was found to be 18% in the experiment on ERBB2; 0% in the experiment on ERBB3; 0% in the experiment with ERBB4; 0% with ERK1; 0% in the experiment with ERK2; 0% in the experiment on ERK3. The “%Inh” value is 0% in the experiment on ERK4 and 6% in the experiment with ERK5.
